# Test results taken from PubChem BioAssay AID504652 (National Center for Advancing Translational Sciences (NCATS), 2011).
# Values joined by “and” are separate entries in the source; they are usually repeats but may differ in a detail not shown here. Equal entries are not always repeated. Hit rate of the full screen: of about 360,000 compounds, about 11,000 (3.1%) were called active. Shown is part of a subset that was picked to be rich in actives. Values without a mark were called inactive. Rule as the data show it: active = activity change below about -30%; inactive = the rest.
# Biological target: D(1A) dopamine receptor (Homo sapiens) (UniProt P21728)
# Sequence (P21728 whole entry, looked up): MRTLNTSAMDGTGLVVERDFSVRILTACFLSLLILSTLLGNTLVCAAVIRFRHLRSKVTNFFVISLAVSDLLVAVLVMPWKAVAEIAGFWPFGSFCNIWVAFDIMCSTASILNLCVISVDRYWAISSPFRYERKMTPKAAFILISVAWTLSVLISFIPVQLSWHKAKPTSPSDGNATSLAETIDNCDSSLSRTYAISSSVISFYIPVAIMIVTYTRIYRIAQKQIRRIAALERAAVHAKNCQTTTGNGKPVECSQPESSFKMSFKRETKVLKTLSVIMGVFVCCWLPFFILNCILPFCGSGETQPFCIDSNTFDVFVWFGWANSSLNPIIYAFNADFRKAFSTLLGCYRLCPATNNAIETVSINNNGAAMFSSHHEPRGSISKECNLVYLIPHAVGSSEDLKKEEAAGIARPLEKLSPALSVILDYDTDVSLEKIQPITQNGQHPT
# Test: Antagonist of Human D 1 Dopamine Receptor: qHTS
# Conditions: HEK293 TREx D1 cells, calcium flux, dopamine EC80; at 10 µM; stronger effect = lower value
# Procedure, shortened: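 Antagonism measured as reduced calcium response to an EC80 dopamine addition following 180 s compound pre-read; cells were inducible HEK293 Trex D1 plated overnight at 30 C, read kinetically at 1 cycle/sec.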
# % is scaled to controls: 0 for no effect and ±100 for the full control effect.
row,SMILES,"activity change, negative = inhibition"
1,CCOc1ccc(OCC)c(NC(=O)CN(c2ccc(C)cc2)S(=O)(=O)c2c(C)n[nH]c2C)c1,-7.76%
2,COc1ccc(-c2cccc(NS(=O)(=O)c3cc(C)c(OC)c(C)c3C)c2)nn1,-20.7%
3,COC(=O)c1sccc1NC(=O)CCC1CCCC1,1.13%
4,O=C(c1ccc2c(c1)N(Cc1ccc(Cl)cc1)C(=O)c1ccccc1S2(=O)=O)N1CCCCC1,5.67%
5,CN(CC(=O)Nc1ccccc1F)S(=O)(=O)c1ccc2c(c1)c(=O)n(C)c(=O)n2C,8.37%
6,Cc1ccc(NS(=O)(=O)c2cn(C)c(=O)n(C)c2=O)c(C)c1,-34.8% (active)
7,CCOC(=O)c1cccc(NS(=O)(=O)c2c(C(=O)N3CCCCCC3)c(C)n(C)c2C)c1,14.9%
8,CC(C)(C)NCCCOc1ccc(Cl)cc1C(C)(C)C,-4.49%
9,CCCCC12CN3CC(C)(CN(C1)C3c1ccc(O)c(OC)c1)C2=O (configuration not stated),3.82%
10,CCCCOc1ccc(C(=O)Nc2cccc(-c3nc4ccccc4o3)c2C)cc1,-0.438%
11,CCOC(=O)N1CCN(CC(=O)n2c(C)c(C)c3ccccc32)CC1,6.89%
12,O=C(Nc1nnc(S(=O)(=O)N2CCCc3ccccc32)s1)c1cccc(F)c1,-7.22%
13,Cc1cc(OCC(=O)NC2CCN(C)CC2)ccc1[N+](=O)[O-],-13%
14,COC(=O)c1ccc(NC(=O)c2cnn(-c3ccc(Cl)cc3)c2C2CCN(C(=O)OC(C)(C)C)CC2)cc1,8.43%
15,COc1ccc(-c2nc3c(c(SCC(=O)Nc4ccc(C(=O)O)cc4)n2)Cc2ccccc2O3)cc1,-4.63%
16,Cc1cccc(NC(=O)N2CCN(C)c3ncccc32)c1C,-0.945%
17,O=C(c1ccco1)N1CCN(C(=O)C2CC(c3ccc(F)cc3)=NO2)CC1 (configuration not stated),-3.06%
18,O=S(=O)(c1ccccc1)N(Cc1cccc(F)c1)c1ccccc1,-30.7% (active)
19,CC1CCN(C(=S)c2cccc([N+](=O)[O-])c2)CC1,-12.4%
20,O=C(NCCCN1CCOCC1)c1ccc2c(c1)N(Cc1cccc(F)c1)C(=O)c1ccccc1S2,-42.1% (active)
21,COc1cccc(C(O)Cc2nc3ccccc3n2C)c1OC (configuration not stated),5.85%
22,O=C(NCC(c1cccnc1)N1CCc2ccccc21)c1cccc(C(F)(F)F)c1 (configuration not stated),4.34%

row,SMILES,"activity change, negative = inhibition"
1,Cc1cccc(N2CCN(S(=O)(=O)c3ccc(-c4cc(C)no4)s3)CC2C)c1 (configuration not stated),-39.9% (active)
2,S=C(NCc1cccs1)Nc1ccc(Cl)cc1,-26.2%
3,CC(C)c1ccc(NC(=O)Cn2nnc(C(=O)NCCc3ccccc3)c2N)cc1,-8.95%
4,O=C(c1ccc(Br)cc1)N(Cc1cccs1)c1ccc(F)cc1,-5.47%
5,CC1CCCCN1Cc1c(O)ccc2c(=O)c(-c3cccc(Cl)c3)c(C(F)(F)F)oc12 (configuration not stated),8.91%
6,Fc1ccccc1Oc1ncnc2c1oc1ccccc12,-11.6%
7,Cc1ccc(N2CCN(S(=O)(=O)N(C)C)CC2)cc1Cl,-16.4%
8,CC(=O)Nc1ccc(NS(=O)(=O)c2ccc3c(c2)NC(=O)CC(=O)N3)cc1,19.3%
9,CCN(CC)S(=O)(=O)c1ccc2c(c1)nc(CN(C)C(=O)Nc1ccc(Cl)cc1)n2C,-30.4% (active)
10,CCOC(=O)c1nnn2c3ccccc3c(=O)n(C)c12,-10.2%
11,CC(=O)Cc1nsc(NC(=O)c2ccc(COc3ccc(C)cc3)o2)n1,-39.7% (active)
12,COc1ccc(N2CCN(S(=O)(=O)CCNC(=O)C(c3ccccc3)c3ccccc3)CC2)cc1,-1.95%
13,CCN(CC)S(=O)(=O)c1cc(C(=O)Nc2ccccn2)ccc1C,5.43%
14,CC1(C)NC(=O)N(CCOc2cccc(Oc3ccccc3)c2)C1=O,1.02%
15,Cc1ccc(C(=O)N/C(=C\c2cn(C)c3ccccc23)C(=O)N2CCN(C)CC2)cc1,10.2%
16,O=S(=O)(c1ccc(SCc2ccccc2)nc1)N1CCCCCC1,0.949%
17,CCOC(=O)c1c(-c2ccc(OC)cc2)oc2ccc(OCc3ccc(C(=O)OC)cc3)cc12,4.56%
18,O=C(NCCc1ccccc1)c1ccc2c(c1)N(Cc1ccc(F)cc1)C(=O)c1ccccc1S2(=O)=O,6.04%
19,CN1CCN(S(=O)(=O)c2ccc(NC(=O)C3CCCO3)cc2)CC1 (configuration not stated),-2.7%
20,COc1cc(CN(C(=O)c2ccccc2Br)c2ccccn2)cc(OC)c1OC,-66.6% (active)
21,CCOc1ccc(N(CC)S(=O)(=O)N2CCCC(C(=O)Nc3ccc(C(C)=O)cc3)C2)cc1 (configuration not stated),-25.1%
22,Cn1ncc(N2CCN(S(=O)(=O)c3ccc(Br)cc3)CC2)c(Cl)c1=O,-30.4% (active)

row,SMILES,"activity change, negative = inhibition"
1,Cc1ccc2nc(CN3CCN(S(=O)(=O)c4ccc(C)c(C)c4)CC3)oc2c1,-3.02%
2,COc1cccc(C(=O)NCCS(=O)(=O)NCC2CCCO2)c1 (configuration not stated),28.7%
3,Cn1nnc(NC(=O)CSc2ncn[nH]2)n1,-31.7% (active)
4,OCCn1c(-c2ccccc2)csc1=Nc1ccccc1,-45.5% (active)
5,CC(Nc1nc(C(F)(F)F)nc2ccccc12)c1cccs1 (configuration not stated),-20.1%
6,COc1ccc(CCNc2ncnc3c2cnn3-c2ccc(C)cc2)cc1,-63.8% (active)
7,CC(C)(CCl)C(=O)Nc1ccc(Sc2ccc(F)cc2)cc1,-27.2%
8,CCCCCCn1nnc2sc(-c3ccccc3)cc2c1=O,0.186%
9,CC(=O)Nc1cccc(NC(=O)CSc2nccn2Cc2ccc3c(c2)OCO3)c1,1.91%
10,Cc1ccc(CN2COc3cc(C)c4c(oc(=O)c5ccccc54)c3C2)cc1,3.2%
11,Cc1cc2c(s1)c1cnn(Cc3c(F)cccc3Cl)c(=O)c1n2C,15.1%
12,CCc1ccc(CNC(=O)c2cc3c(=O)n(CC)c4ccccc4c3s2)cc1,11%
13,CC1=C(C(=O)N2CCN(c3cccc(C(F)(F)F)c3)CC2)C2(CCCCC2)OC1=O,-3.32%
14,COc1ccc(-c2nn(CC(=O)Nc3ccccc3F)c3c2cnc2ccc(F)cc23)cc1,-0.202%
15,COc1ccccc1-c1ccnc2[nH]n(-c3ccccc3)c(=O)c12,-7.97%
16,Cc1cc(C(F)(F)F)c(C#N)c(SCC(=O)NC2CC2)n1,-10.9%
17,O=C(CN1CCc2cc3c(cc2C1)OCCCO3)Nc1ccccc1,-19.4%
18,O=C(C1CCCN(S(=O)(=O)c2ccccc2)C1)N1CCN(c2ccc(F)cc2)CC1 (configuration not stated),-43.7% (active)
19,Cc1ccc(CNC(=O)COc2ccc3c(c2)CCC3)cc1,0.495%
20,CCOC(=O)C1=C(c2ccccc2)Nc2ncnn2C1c1ccc(Cl)cc1 (configuration not stated),6.82%
21,NS(=O)(=O)c1ccc(NC(=O)COC(=O)c2c3c(nc4ccccc24)/C(=C\c2ccc4c(c2)OCO4)CCC3)cc1,-45.1% (active)
22,Cc1ccc(-c2nc3ccccn3c2Nc2c(C)cccc2C)o1,-2.58%

row,SMILES,"activity change, negative = inhibition"
1,COc1ccc(-c2nc3nc(C)cc(C)n3c2Nc2c(C)cccc2C)cc1,4.35%
2,CC(=O)c1ccc(NC(=O)C2CCN(S(=O)(=O)c3c(C)noc3/C=C/c3ccc(C)cc3)CC2)cc1,0.387%
3,Clc1cccc(-n2ncc3c(NCCc4ccccc4)ncnc32)c1,-27.8%
4,CCN(CC)c1ccc(NS(=O)(=O)c2cc(-c3cc(C)no3)ccc2C)c(C)c1,-8.08%
5,CCC(=O)N1CCc2cc(CNS(=O)(=O)c3ccc(Br)s3)ccc21,-7.89%
6,COc1ccc(N2CCN(CCCNC(=O)C3CCN(S(=O)(=O)N4CCOCC4)CC3)CC2)cc1,5.25%
7,CC(C)c1ccc(NC(=O)c2cc(S(=O)(=O)N3CCc4ccccc4C3)ccc2F)cc1,3.76%
8,O=C(OCc1cc(=O)n2nc(C3CC3)sc2n1)c1ccccc1Cl,-4.47%
9,COc1ccccc1NC(=O)c1cc(S(=O)(=O)NCCc2ccccc2)ccc1F,-14.3%
10,O=C(Nc1cccc2cccnc12)C(F)(F)F,5.04%
11,Cc1cc(NC(=O)CC(C)C)cc(-c2nc3ncccc3o2)c1O,13.5%
12,CC(C)OCCCn1c(SCC(=O)c2ccccc2)nc2c(sc3ccccc32)c1=O,4.36%
13,Cc1ccc(NC2=C(Cl)C(=O)OC2OC(=O)c2ccccc2C)cc1 (configuration not stated),-33.8% (active)
14,O=C(NCc1ccccc1)C1CCN(S(=O)(=O)c2ccc3[nH]c(=O)ccc3c2)CC1,16.6%
15,CCCN(CCC)C(=O)Cn1c(=O)n(-c2ccc(Cl)cc2)c(=O)c2c3c(sc21)CCCCC3,10.1%
16,CCOCCCNC(=O)c1c(NC(=O)Cc2coc3c(C)c(C)ccc23)sc2c1CCC2,11.9%
17,Cc1cccc(NC(=O)Cn2c(=O)n(CCC(C)C)c(=O)c3cccnc32)c1,38.2%
18,Cc1ccc(NC(=O)Nc2ccc3oc(C)nc3c2)cc1,-1.61%
19,Cc1ccc(NC(=O)C(Cc2ccccc2)NS(=O)(=O)c2ccc3c(c2)oc(=O)n3C)cc1C (configuration not stated),-42.8% (active)
20,CC(C)c1ccc2c(c1)c(SC(C)(C)C)c(CC(C)(C)C(=O)O)n2Cc1ccc(Cl)cc1,-36.5% (active) and -38.2% (active)
21,Cc1ccc(NC(=O)CN2CCc3ccccc3C2)cc1C,-59.1% (active)
